Data: PubChem BioAssay (NCATS)
Records with an inconclusive call do not appear. Where a call stands in place of a potency, no number is given. The source made the active and inactive calls. Calls come from the whole dose curve; as a rule, active = well fitted curve in the direction sought with a large enough effect; inconclusive = small, poorly fitted or top-dose-only effect, or another doubt; inactive = no such curve, though single readings can be large; an effect the other way counts as inactive or inconclusive.

Tests used:
[1] = biological target: Cytochrome P450 3A4 (Homo sapiens) (UniProt P08684); test: qHTS Assay for Activators of Cytochrome P450 3A4 (AID 885); note: nearly all actives have a fitted effect of over 65% in size
Sequence of Cytochrome P450 3A4 (Homo sapiens) (P08684 whole entry, looked up): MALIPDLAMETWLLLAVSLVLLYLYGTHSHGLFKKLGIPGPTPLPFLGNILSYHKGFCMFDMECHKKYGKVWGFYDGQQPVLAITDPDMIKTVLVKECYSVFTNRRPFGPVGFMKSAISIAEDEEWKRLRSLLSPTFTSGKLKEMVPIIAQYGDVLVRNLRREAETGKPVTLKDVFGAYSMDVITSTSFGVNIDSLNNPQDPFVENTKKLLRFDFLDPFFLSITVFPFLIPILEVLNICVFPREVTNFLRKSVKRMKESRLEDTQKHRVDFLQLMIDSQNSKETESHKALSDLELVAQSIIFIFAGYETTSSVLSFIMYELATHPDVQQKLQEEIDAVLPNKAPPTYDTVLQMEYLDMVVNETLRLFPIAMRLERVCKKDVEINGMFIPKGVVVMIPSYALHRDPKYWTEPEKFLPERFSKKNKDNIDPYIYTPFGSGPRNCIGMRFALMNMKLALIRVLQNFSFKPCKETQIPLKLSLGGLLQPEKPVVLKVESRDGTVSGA
Summary of the method: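 20nM CYP3A4 + 25uM Luciferin-PPXE (=KM), 200mM KPO4; cpd 10 min RT; NADPH regen, 60 min RT; stop w/ detection buffer, 20 min; luminescence. Normalized to 57 uM ketoconazole.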

[2] = biological target: Cytochrome P450 2D6 (Homo sapiens) (UniProt P10635); test: qHTS Assay for Inhibitors and Substrates of Cytochrome P450 2D6 (AID 891); note: potency is the fitted concentration of half-maximal effect; nearly all actives have a fitted effect of over 60% in size
Sequence of Cytochrome P450 2D6 (Homo sapiens) (P10635 whole entry, looked up): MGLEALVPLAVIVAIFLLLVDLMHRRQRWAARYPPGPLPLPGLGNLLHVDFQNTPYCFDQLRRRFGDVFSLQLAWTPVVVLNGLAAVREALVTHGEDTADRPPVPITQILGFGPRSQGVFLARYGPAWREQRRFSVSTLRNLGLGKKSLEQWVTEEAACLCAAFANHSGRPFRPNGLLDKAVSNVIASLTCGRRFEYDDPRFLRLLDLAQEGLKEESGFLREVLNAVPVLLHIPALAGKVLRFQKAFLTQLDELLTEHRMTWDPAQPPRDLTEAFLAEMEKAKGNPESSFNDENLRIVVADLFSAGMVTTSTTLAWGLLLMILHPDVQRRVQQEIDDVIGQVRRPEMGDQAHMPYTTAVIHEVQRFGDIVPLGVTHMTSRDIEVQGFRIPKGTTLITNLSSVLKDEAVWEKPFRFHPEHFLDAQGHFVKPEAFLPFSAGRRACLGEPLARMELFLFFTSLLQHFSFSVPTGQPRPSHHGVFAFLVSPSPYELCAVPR
Summary of the method: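 Human CYP2D6 (5 nM) with 30 uM Luciferin-ME EGE (at Km) in 100 mM KPO4, compound preincubated 10 min, then NADPH regeneration system for 60 min at room temperature. Luciferin read by luminescence; normalized to 1.43 uM quinidine.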

With `CN1C[C@@H](CO)C=C2c3cccc4[nH]cc(c34)CC21` (some centres not stated) the Potency [1] was “inactive”.
`c1ccc2c(c1)-c1ccccc1C2N1CC2CCC(CC2)C1` was tested, and the Potency [2] was 3980 nM (active).
In the case of `BrC1C(Br)C(Br)C(Br)C(Br)C1Br` (configuration not stated), the Potency [1] is reported as “inactive”.
With `O=C(OCC1CO1)C1CCCCC1C(=O)OCC1CO1` (configuration not stated) the Potency [1] was “inactive”.
`C[C@]12CC[C@@H]3C(=CCc4cc(O)ccc43)[C@@H]1CCC2=O` was tested, and the Potency [1] was “inactive”.
`CN1[C@H](CC(=O)c2ccccc2)CCC[C@H]1C[C@@H](O)c1ccccc1` was tested, and the Potency [2] was 10 nM (active).
With `CC1(C)C2(Cl)C(Cl)C(Cl)C(Cl)(C(Cl)Cl)C1(Cl)C2Cl` (configuration not stated) the Potency [1] was “inactive”.
